# aSyn UTR act = Activators via SNCA 5'UTR binding, MLPCN; activity score, % (tested at 7.5 µM), hits read low; alpha-synuclein 5'UTR reporter, activators screen; hit rate 7.1% among 300,000; AID 1814, 2009; in the data active = activity score below about -60%
# Active calls of the source: *. These entries were drawn from the full list.
SMILES,aSyn UTR act
Cc1ccc(C2NNC(=O)C2NC(=O)c2ccccc2)cc1 (stereo unspecified),-111*
Cc1ccc(NC(=O)c2ccc(CSc3nnc(-c4ccncc4)n3C)cc2)cc1,-108*
Cc1cc2nn(-c3ccccc3)nc2cc1NC(=O)c1cccs1,-196*
COc1ccc(C(=O)Nc2nnc(SCC(=O)NC3CCCC3)s2)c(OC)c1,58
Cc1ccc(OCCCN2CCOCC2)c([N+](=O)[O-])c1,-82*
Cc1nonc1NC(=O)c1oc2ccc(F)cc2c1C,-73*
COc1ccccc1OCc1cc(C(=O)N2CC3C[C@@H]4CC2C[C@H](C3)C4)no1,-120*
O=C(Nc1ccc(Br)cn1)c1ccc(Cl)s1,-167*
Cc1ccc(-c2nc(NCc3ccco3)n(C(=O)c3ccco3)n2)cc1,-143*
O=C(Oc1ccc(-c2nccc(-c3ccccn3)n2)cc1)c1cccc(C(F)(F)F)c1,-140*
COC(=O)c1ccc(NC(=O)Nc2ccccc2F)cc1,-95*
COc1ccc(-c2ccc(NC(=O)c3ccc(Br)o3)cc2)nn1,-110*
O=c1[nH]c2ccccc2nc1-c1ccc(Cl)cc1,-72*
Cc1ccc2c(C)c(C(=O)N3CCN(Cc4ccc5c(c4)OCO5)CC3)oc2c1C,-63*
COc1ccc(C(=O)C(CN2CCCC2)c2ccccc2)cc1 (stereo unspecified),-112*
O=C(Nc1ccc(OCc2ccccc2)cc1)c1cccs1,-158*
Cc1ccc(/C=N/c2sc3c(c2C#N)CCC3)s1,-146*
Clc1cccc(Cl)c1CSc1cc2c(nn1)-c1ccccc1CC2,-83*
Cc1cccc(NC(=O)c2ccccn2)c1C,-112*
COc1ccc2c(c1)c(C(=O)N/N=C/c1ccc(Br)cc1)c(C)n2C,-116*
CC(=O)N1CCN=C1SCc1ccc(C(F)(F)F)cc1,-85*
O=C(N/N=C/c1ccc(Sc2nc3ccccc3s2)c([N+](=O)[O-])c1)c1ccccn1,-75*
COc1ccc2oc(=Nc3cc(F)ccc3F)c(C(N)=O)cc2c1,-176*
Cc1ccccc1Nc1nc(-c2sc(NC(=O)c3cccc(Cl)c3)nc2C)cs1,-145*
Cc1ccc(NC(=O)/C=C/c2ccc([N+](=O)[O-])s2)cc1,-212*
SMILES,aSyn UTR act
OCC#CCSc1nnc(-c2ccc(Br)cc2)o1,-87*
Cc1ccc(CNC(=O)Nc2ccccc2)c(C)c1,-153*
Cc1ccc(O)c(-c2cc(-c3ccccc3F)[nH]n2)c1,-115*
CC(C)(C)CC(=O)Nc1nnc(-c2cccs2)s1,-213*
Cc1cc([N+](=O)[O-])ccc1NC(=O)c1csc(C)c1C,-98*
c1ccc(N2CCN(c3nc(-c4ccccn4)nc4ccccc34)CC2)cc1,-78*
Cc1cccc(Nc2ncc3c(n2)CC(C)CC3=O)c1 (stereo unspecified),-127*
COc1ccccc1/C=C/C(=O)Nc1cccnc1Cl,-133*
CC(C)(C)SCCNC(=O)/C=C/c1ccc(F)cc1,-68*
O=C(Nc1ccc(F)cc1)Nc1nnc(-c2ccco2)s1,-100*
CN(Cc1ccccc1)c1ncnc2c1cnn2-c1ccccc1,-169*
O=C(Nc1ccc(CN2CCCCC2)cc1)c1c(F)c(F)c(F)c(F)c1F,-63*
O=C(O)Cn1cc(/C=c2/sc3nc4ccccc4n3c2=O)c2ccccc21,-162*
COc1ccc2oc(C(=O)Nc3ccc(C)cn3)c(C)c2c1,-124*
CN(C)/C=C/C(=O)c1ccc(Br)cc1,-70*
COc1cc(C(=O)N/N=C/C2CC=CCC2)cc(OC)c1OC (stereo unspecified),108
N#C/C(=C\c1ccccc1[N+](=O)[O-])c1nc(C2CC2)cs1,-264*
COc1ccccc1C(=O)Nc1cccc2cccnc12,-81*
C/C(CC(=O)Nc1ccccn1)=N\NC(=O)c1ccc2ccccc2c1,-64*
CCOc1ccc(NCC(=O)N/N=C/C=C/c2ccccc2)cc1,-84*
OCc1cn(-c2ccccc2)nc1-c1cc2ccccc2o1,-179*
Cc1nn(-c2ccc(Cl)cc2)c(=O)c2ccccc12,-85*
O=C(COc1ccccc1)Nc1nnc(C23CC4CC(CC(C4)C2)C3)s1,-75*
CC(C)c1ccc(-c2nc3ccccc3s2)cc1,98
CCCCCCCn1c2c(c(=N)c3c1CCC3)CCCC2,83
SMILES,aSyn UTR act
C[C@H]1O[C@@H](O[C@H]2[C@@H](O)C[C@H](O[C@H]3[C@@H](O)C[C@H](O[C@H]4CC[C@@]5(C)[C@H](CC[C@@H]6[C@@H]5C[C@@H](O)[C@]5(C)[C@@H](C7=CC(=O)OC7)CC[C@]65O)C4)O[C@@H]3C)O[C@@H]2C)C[C@H](O)[C@@H]1O,112
CC(=O)Oc1cc(OC(C)=O)c2c(=O)c(-c3ccc4c(c3)OCCCO4)c(C)oc2c1,-88*
Cc1cc(OCc2cc(C(=O)N(C)C(C)c3ccccn3)no2)cc(C)c1Cl (stereo unspecified),-93*
CCOC(=O)Cc1csc(NC(=O)/C=C/c2ccccc2Cl)n1,-136*
CCOc1ccccc1NC(=O)C(OC(=O)c1ccc(O)cc1)c1ccccc1 (stereo unspecified),-62*
O=C(Nc1ccccc1C(=O)Nc1ccc2c(c1)OCO2)c1ccco1,-74*
CC(=O)Nc1cccc(OCC(=O)Nc2ccc(F)cc2)c1,-78*

# Assay outcomes as filed in PubChem BioAssay.
